Results filed as inconclusive are left out. Calls of active or inactive are those of the source. Calls come from the whole dose curve; as a rule, active = well fitted curve in the direction sought with a large enough effect; inconclusive = small, poorly fitted or top-dose-only effect, or another doubt; inactive = no such curve, though single readings can be large; an effect the other way counts as inactive or inconclusive.
Assays:
[1] = qHTS for Inhibitors of Plasmodium falciparum (DD2) proliferation (AID 504314);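 note: parasite DNA measured by SYBR Green fluorescence after red cell lysis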
Method in brief: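 P. falciparum Dd2 is grown in erythrocytes with test compound for 72 h at 37C under 5% CO2. Growth is scored by SYBR Green I fluorescence after detergent lysis, relative to artemisinin (0.29 uM) and DMSO controls.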

[2] = qHTS for Inhibitors of Plasmodium falciparum (GB4) proliferation (AID 504315); note: nearly all actives have a fitted effect of over 50% in size
Method in brief: (§1)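 Parasite growth measured as SYBR Green DNA fluorescence (ex 485, em 535 nm) after overnight lysis following 72 h culture at 37 °C, 0.3% parasitemia, 2.5% hematocrit. Values normalized against DMSO and 0.29 uM artemisinin controls, with plate-stack correction.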

[3] = qHTS for Inhibitors of Plasmodium falciparum (7G8) proliferation (AID 504316); note: series mostly up to about 6.7 µM; nearly all actives have a fitted effect of over 65% in size
Method in brief: as §1

[4] = qHTS for Inhibitors of Plasmodium falciparum (HB3) proliferation (AID 504318); note: nearly all actives have a fitted effect of over 60% in size
Method in brief: as §1

[5] = qHTS for Inhibitors of Plasmodium falciparum (CP250) proliferation (AID 504320)
Method in brief: as §1

Measured: Potency

CCN1C(=O)N[C@@H](c2cccc(C(F)(F)F)c2)C(C(C)=O)=C1C
inactive: [1] | [2] | [3] | [4] | [5]

CCOC(=O)CNC(=O)O[C@@H]1C(=O)c2cc(OC)ccc2O[C@H]1c1ccc(OC)c(Br)c1
inactive: [1] | [2] | [3] | [4] | [5]

CC1(OC(=O)c2ccc(Cl)nc2)C(=O)C=C2C=C(C3CC3)OC=C2C1=O (stereo not given)
inactive: [1] | [2] | [3] | [4] | [5]

CC1(OC(=O)c2ccc(Cl)nc2)C(=O)C=c2cc(-c3ccsc3)ncc2=C1OC(=O)C1CCCC1 (stereo not given)
inactive: [1] | [2] | [3] | [4] | [5]

CCOC(=O)CN1C(=O)N[C@@H](c2ccc(Br)cc2)C(C(=O)OC)=C1C
inactive: [1] | [2] | [3] | [4] | [5]

COC(=O)C1=C(C(=O)OC)[C@@H]2N(Cc3ccccc3)c3ccccc3[C@@]23C[C@@H](C(=O)OC)N(C(=O)NCCBr)C3=N1
inactive: [1] | [2] | [3] | [4] | [5]

CC(=O)Nc1ccc(S(=O)(=O)N2CCc3nc(COc4ccccc4)c4c(c3C2)CO[C@@H](C)C4)cc1
inactive: [1] | [2] | [3] | [4] | [5]

CCCCC1=CC2=C(c3ccco3)C(=O)C(C)(OC(=O)c3ccc(OC)cc3)C(=O)C2=CN1CCCCO (stereo not given)
inactive: [1] | [2] | [3] | [4] | [5]

COC/C=C/C1=CC2=CC(=O)C(C)(OC(=O)c3cnc4ccccc4n3)C(=O)C2=CN1C(CO)CO (stereo not given)
inactive: [1] | [2] | [3] | [4] | [5]

CCCCC1=CC2=CC(=O)C(C)(OC(=O)CC)C(=O)C2=CN1Cc1ccc(OC)cc1 (stereo not given)
inactive: [1] | [2] | [3] | [4] | [5]

COC(=O)C1=C(C(=O)OC)[C@@H]2N(C)c3ccccc3[C@@]23C[C@@H](C(=O)OC)N(C(=O)C2CCC2)C3=N1
inactive: [1] | [2] | [3] | [4] | [5]

COC(=O)C1=C(C(=O)OC)[C@@H]2Nc3ccccc3[C@@]23C[C@@H](C(=O)OC)N(C(C)=O)C3=N1
inactive: [1] | [2] | [3] | [4] | [5]

Source: PubChem BioAssay (NCATS)
